Source: PubChem BioAssay AID687010 (National Center for Advancing Translational Sciences (NCATS), 2013)
Activity calls are given as the source filed them.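 Rule for the calls: active = a significant rise in survival of treated spinal muscular atrophy model mice compared with vehicle-treated controls; inactive = no significant rise in survival.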

Experiment: Extended Characterization of SMN2 Inhibitors: Survival Studies
Settings: SMNdelta7 SMA mice, 50 mg/kg i.p. twice daily
From the text: Spinal muscular atrophy (SMA) is caused by insufficient levels of the survival motor neuron protein SMN. The SMN locus on chromosome 5q13 contains two inverted copies of SMN called SMN1 and SMN2 which are 99% identical at the amino acid level. SMN1 is a fully functional protein and SMN2 skips exon 7 90% of the time. Skipping of exon 7 produces non-functional protein product. 10% of the SMN2 protein includes exon 7 and is fully functional. In the SMA disease state, mutations in the SMN1 locus are the cause of the disease state. Because only 10% of SMN2 is of the fully functional form, it is not sufficient to overcome the deficiency produced by the loss of the SMN1 product. A therapy that either increase the amount of SMN2 product made or to increase the inclusion of exon 7 has been proposed for the treatment of SMA. We have previously filed a probe report and have now done further SAR and further characterized the resulting compounds in mice studies. […]
Studies were approved by the National Institute of Neurological […] and Stroke Animal Care Committee and performed in accordance with the National Institutes of Health Guide for the Care and Use of Laboratory Animals. […] For survival studies, litters were maintained and kept with the mother until P21, after which if any SMA pups survived they were weaned and continued to be monitored.

Compound	outcome
O=C(O)C1CCN(c2ncc(-c3ccc4c(c3)OCCCO4)s2)CC1	active; yes
